Laboratory results from PubChem BioAssay.

Columns and labels:
[1] = tested on: Human papillomavirus type 1a protein E7 (residues 44-93); assay: small molecules binding HPV E7 44-93 – biochemical, small-molecule microarray, residues 44-93, 635 nm fluorescence, primary screen (AID 1108); details: fluorescence 635 nm, higher = more signal;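 note: E7 fragment applied at 1 µg/mL in TBST for 1 h at 4 C; score combines spot fluorescence with its signal to noise ratio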
[2] = hepatitis C replication reporter changes, two-sided – Huh7 cells, luciferase reporter, HCV replication inhibitor project, primary screen (AID 1109); details: Huh7 HCV replicon luciferase reporter, 48 h; higher = more signal;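 note: huh7 hepatoma cells harbouring a luciferase neomycin HCV replicon reporter; luciferase luminescence as measure of HCV replicon replication; test concentration not given here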
[3] = target: Left-right determination factor 2 (Homo sapiens) (UniProt O00292); assay: small molecules binding LEFTY2 protein – biochemical, small-molecule microarray, 635 nm fluorescence scan, primary screen (AID 1110); details: higher = more signal
[4] = target: Calmodulin-1 (Homo sapiens) (UniProt P0DP23); assay: small molecules binding calmodulin-1 with EGTA – biochemical, small-molecule microarray, Cy5-labelled CALM1, profiling panel (AID 1111); details: Cy5-CALM1 binding fluorescence, higher = more signal;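 note: labelled calmodulin applied in Tris saline Tween buffer holding calcium plus EGTA and DTT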
[5] = target: Calmodulin-1 (Homo sapiens) (UniProt P0DP23); assay: small molecules binding Ca-loaded calmodulin-1 – biochemical, small-molecule microarray, Cy5-labelled CALM1, plus calcium, artefact control for SMM control-protein annotation, profiling panel (AID 1112); details: Cy5-CALM1 binding fluorescence, higher = more signal;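 note: score merges spot fluorescence with signal to noise from triplicate slides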
[6] = probe aWnt5a binding to arrayed compounds – biochemical, biotinylated probe, 635/667 nm fluorescence, primary screen (AID 1113); details: small-molecule microarray, higher = more signal;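 note: score merges 667 nm fluorescence intensity with signal-to-noise per printed feature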
[7] = probe aShh binding to arrayed compounds – biochemical, biotinylated probe, 635/667 nm fluorescence, primary screen (AID 1114); details: small-molecule microarray, higher = more signal;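 note: probe is biotin-labelled aShh protein from a stem cell growth factor screen; measures binding of labelled protein to compounds printed on the slide; score merges feature fluorescence at 667 nm with signal-to-noise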
[8] = probe aNog binding to arrayed compounds – biochemical, biotinylated probe, 635/667 nm fluorescence, primary screen (AID 1115); details: small-molecule microarray, higher = more signal;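 note: probe is biotinylated aNog protein used at 0.15 µg/mL for 1 h at 4 C; z-score combines 667 nm fluorescence of each spot with its signal to noise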
[9] = target: Torsin-1A-interacting protein 1 (Homo sapiens) (UniProt Q5JTV8); assay: compound microarray binding of lysate hLAP1 – cell lysate, small-molecule microarray, COS7 lysate, 635/667 nm fluorescence, primary screen (AID 1116); details: 635 nm fluorescence, higher = more signal
[10] = target: Alpha-bungarotoxin (Bungarus multicinctus) (UniProt P60615); assay: compounds binding labelled alpha-BTX control protein – biochemical, small-molecule microarray, Alexa647 label, 635/667 nm fluorescence, artefact control for SMM control protein annotation, profiling panel (AID 1117); details: alpha-BTX-A647 binding fluorescence, higher = more signal
Sequence of Alpha-bungarotoxin (Bungarus multicinctus) (P60615 whole entry, looked up): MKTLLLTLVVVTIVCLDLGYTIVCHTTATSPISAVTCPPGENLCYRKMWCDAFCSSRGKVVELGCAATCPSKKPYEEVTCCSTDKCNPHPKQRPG

Sequence of Left-right determination factor 2 (Homo sapiens) (O00292 whole entry, looked up): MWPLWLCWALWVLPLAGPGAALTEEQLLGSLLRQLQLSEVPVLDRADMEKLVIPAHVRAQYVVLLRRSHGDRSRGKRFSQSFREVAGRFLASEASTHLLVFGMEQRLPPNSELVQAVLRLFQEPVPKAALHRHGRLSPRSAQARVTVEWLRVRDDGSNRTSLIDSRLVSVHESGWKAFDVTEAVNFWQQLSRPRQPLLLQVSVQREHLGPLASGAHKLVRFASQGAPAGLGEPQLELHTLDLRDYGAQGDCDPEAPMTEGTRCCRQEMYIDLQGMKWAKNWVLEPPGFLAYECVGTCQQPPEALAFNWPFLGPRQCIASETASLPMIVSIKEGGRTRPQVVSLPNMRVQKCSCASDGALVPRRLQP
Sequence of Torsin-1A-interacting protein 1 (Homo sapiens) (Q5JTV8 whole entry, looked up): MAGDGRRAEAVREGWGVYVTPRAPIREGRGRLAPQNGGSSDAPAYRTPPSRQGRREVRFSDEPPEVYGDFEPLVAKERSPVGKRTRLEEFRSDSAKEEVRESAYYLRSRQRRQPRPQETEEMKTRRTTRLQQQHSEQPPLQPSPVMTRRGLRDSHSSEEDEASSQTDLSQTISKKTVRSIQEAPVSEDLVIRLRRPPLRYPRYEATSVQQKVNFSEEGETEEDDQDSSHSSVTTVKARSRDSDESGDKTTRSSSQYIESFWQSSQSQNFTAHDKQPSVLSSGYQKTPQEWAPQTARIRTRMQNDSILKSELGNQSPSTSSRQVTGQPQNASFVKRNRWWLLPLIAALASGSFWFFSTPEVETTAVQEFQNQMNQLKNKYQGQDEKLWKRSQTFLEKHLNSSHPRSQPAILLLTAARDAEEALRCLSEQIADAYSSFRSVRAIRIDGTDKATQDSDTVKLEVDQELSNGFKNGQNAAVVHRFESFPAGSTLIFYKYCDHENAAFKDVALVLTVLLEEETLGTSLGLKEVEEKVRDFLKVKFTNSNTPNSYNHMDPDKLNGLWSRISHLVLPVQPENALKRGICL

Compound | composite z-score [1] | z-score [2] | composite z-score [3] | composite z-score [4] | composite z-score [5] | composite z-score [6] | composite z-score [7] | composite z-score [8] | composite z-score [9] | composite z-score [10]
C#CCCCON=C1[C@H]2CCn3c(=O)n([C@@H](CC)c4ccccc4)c(=O)n3[C@H]2[C@H](O)[C@@H]2O[C@H]12 | -0.194 | -3.43 | 0.0878 | -0.184 | -0.483 | -0.0799 | -0.0295 | -0.35 | -0.0356 | -0.151
CC(C)=NOC(C)CN1CCCc2nc(C)c(C)cc21 (stereo not given) | 1.17 | 0.302 | 0.75 | -0.291 | -0.869 | -0.0718 | 0.214 | -0.0809 | -0.0182 | 0.32
CON=C(C)CCN1CCCCc2nc(C)c(C)cc21 | -0.111 | -0.319 | 0.679 | -0.327 | -0.817 | 0.11 | -0.147 | -0.337 | 0.445 | -0.0996
CCCNC(=O)OC[C@H]1O[C@H](CCON=C2c3cc(OC)ccc3O[C@H](c3cccc(OC)c3)[C@H]2O)C=C[C@@H]1Oc1ccc(OC)cc1 | 0.523 | -3.02 | 0.322 | 0.571 | 0.0967 | -0.187 | -0.0035 | -0.239 | 1.28 | 1.2
CCO[C@H](c1cc(OC)cc([N+](=O)[O-])c1OC)[C@H](C)[C@@H](OC)[C@H](C)C=CCC(=O)OC | 0.488 | 0.899 | -0.0609 | 0.379 | -0.103 | -0.0383 | -0.138 | -0.445 | -0.0844 | 0.696
COc1ccc(COC(=O)NN=C2C[C@@H](O)[C@@H](O)[C@@H]3[C@@H]4C(=O)N(c5cccc(Oc6ccccc6)c5)C(=O)[C@@H]4CC[C@H]23)cc1 | -0.0321 | -1.46 | -0.35 | 0.0317 | 0.176 | -0.215 | -0.2 | -0.336 | 0.215 | 0.971
O=C1CCCC=C1C(O)COCc1ccccc1 (stereo not given) | -1.61 | -0.45 | -0.0061 | -0.0384 | -1.3 | 0.026 | -0.269 | -0.172 | 0.381 | 0.032
CN1CCc2nc(-c3ccccc3)c(-c3ccccc3)cc2C1 | 0.321 | 0.179 | 0.47 | -0.174 | -0.414 | -0.0239 | 0.204 | -0.287 | 0.269 | 0.127
CCN1C(=O)[C@H]2[C@H]3[C@H](O)[C@H](O)CC(=NNC(=O)OCc4ccccc4)[C@H]3CC[C@H]2C1=O | 0.663 | -0.0788 | 0.227 | -0.307 | -0.767 | -0.0459 | 0.0637 | -0.452 | 0.185 | 0.504
CCOC(=O)NN=C1C[C@@H](O)[C@@H](O)[C@@H]2[C@@H]3C(=O)N(CC)C(=O)[C@@H]3CC[C@H]12 | -0.307 | 0.276 | 0.346 | -0.317 | -0.325 | -0.176 | -0.0813 | -0.244 | 0.0626 | -0.113
CO[C@@H]1COC(=O)[C@H](CCSC)NC(=O)CC=C[C@@H](C)COC(=O)[C@@H]2CCCN2C(=O)CC=C[C@H]1C | -0.427 | -0.522 | 0.857 | -0.776 | -1.36 | -0.0276 | 0.0278 | -0.036 | 0.771 | -0.245
CC(=O)OC[C@H]1O[C@H](C#CCC2CCCCC2)C=C[C@@H]1OC(C)=O | 1.12 | -2.57 | 0.992 | 0.235 | -0.26 | -0.154 | 0.194 | 0.129 | 0.471 | 0.36
COc1cccc([C@H]2Oc3ccc(OC)cc3C(=NO[C@@H](C)c3cc(-c4c(C)cc(C)cc4C)no3)[C@@H]2O)c1 | -0.355 | -1.71 | -2.35 | -0.831 | 0.668 | -0.172 | -0.195 | 0.0983 | -0.589 | -0.628
CC(C)[C@@H](OCc1ccccc1)[C@H](C)C=NOC[C@@H](O)[C@H]1O[C@@H]2OC(C)(C)O[C@@H]2[C@H]1O | 0.436 | -1.75 | 0.413 | 0.178 | -0.606 | -0.15 | -0.634 | 0.848 | 0.145 | 0.278
CC(C)CON=C1C[C@@H](O)[C@@H](O)[C@@H]2[C@@H]3C(=O)N(C(C)(C)C)C(=O)[C@@H]3CC[C@@H]12 | -0.219 | -0.851 | 1.1 | -1.39 | -2.27 | -0.178 | -0.229 | -0.158 | 0.0031 | -0.718
O=C1C=C[C@@H](O)[C@@H]2[C@@H]3C(=O)N(Cc4ccccc4)C(=O)[C@@H]3CC[C@@H]12 | 0.248 | 0.493 | 0.527 | -0.133 | -0.457 | -0.0758 | -0.283 | -0.213 | 0.476 | 0.332
Cc1cc(C)c(-c2cc([C@H](C)ON=C[C@@H](C)[C@H](OCc3ccccc3)C(C)C)on2)c(C)c1 | -1.42 | -2.06 | -0.0341 | -0.27 | -0.34 | -0.0403 | 0.0815 | -0.168 | -0.601 | 0.108
